Assay outcomes: PubChem, several laboratories
The sample as a whole holds a higher share of hits than the screen did.
AMPAR-TARP mod = GluA2-stargazin AMPA receptor complex modulation; HEK293 GluA2+stargazin, membrane potential dye (FDSS), glutamate EC50; hits were called plate by plate, in both directions; calls only at 30 µM; actives 3.5% (n = 40,000); AID 1259245;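 active means any of four per-well response measures lying three or more SD from its plate-wide compound average, in either direction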
GIRK2 act = Activates human GIRK2-containing potassium channels; P48051; activation (% efficacy), % for hits at 37.5 µM; AID 1259324; HEK293 GIRK2/NPY4 cells, thallium flux fluorescence; 34,000 tested, under 10 active;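 active means primary screen hit, no activity in plain HEK293 cells, and in GIRK2-only cells above 5% efficacy rising with concentration; inactive means the rest, including fluorescent compounds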;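 further: efficacy is normalized control-subtracted fluorescence 15 s after thallium addition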
Target sequence (P48051 whole entry, looked up): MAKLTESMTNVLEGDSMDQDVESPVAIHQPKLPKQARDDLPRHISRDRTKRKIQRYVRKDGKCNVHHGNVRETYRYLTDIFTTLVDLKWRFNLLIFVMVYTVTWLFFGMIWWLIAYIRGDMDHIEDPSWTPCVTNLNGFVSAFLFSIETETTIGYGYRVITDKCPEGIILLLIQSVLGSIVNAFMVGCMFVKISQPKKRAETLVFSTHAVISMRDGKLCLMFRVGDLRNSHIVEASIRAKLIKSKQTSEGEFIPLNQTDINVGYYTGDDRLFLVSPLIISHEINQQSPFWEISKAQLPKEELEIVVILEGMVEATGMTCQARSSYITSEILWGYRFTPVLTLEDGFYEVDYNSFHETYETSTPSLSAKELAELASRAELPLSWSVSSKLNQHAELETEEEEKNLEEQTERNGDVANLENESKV
Calls only; n = inactive; x = no result shown; + = active, no number; ! = repeats disagree.

SMILES	AMPAR-TARP mod	GIRK2 act
CCOc1ccc2ccccc2c1C(=O)N1CCC(c2cccs2)CC1	n	n
CCOc1ccccc1C(=O)N1CCN(c2ncnc3c2nnn3-c2ccc(F)cc2)CC1	n	n
NS(=O)(=O)c1ccc(NC(=O)CCCN2C(=O)c3cccc4cccc(c34)C2=O)cc1	n	x
CCCOC(=O)c1cc2cc(Br)cc(OC)c2oc1=O	+	n
COc1ccc(N2CCN(C(=O)C3CC(=O)N(c4ccc(C)c(C)c4)C3)CC2)nn1 (stereo not drawn)	x	n
CN1CCOc2ccc(NS(=O)(=O)c3ccc(-c4ccccc4)cc3)cc2C1=O	n	x
CC(C)NC(=O)CSc1nnc2n(Cc3ccccc3)c(=O)c3ccc(C(=O)NC(C)C)cc3n12	+	n
CCOC(=O)c1sc(NC(=O)c2ccncc2)c(C(=O)OCC)c1C	+	x
Cc1cc(C)c(N2CCN(C(=O)c3cc4cc(Br)ccc4oc3=O)CC2)c(C)c1	+	n
Cn1nccc1C(=O)Nc1cc(Cl)ccc1Cl	x	n
COc1cccc(OCC(=O)Nc2ccc(N3CCCC3=O)cc2)c1	n	n
CS(=O)(=O)c1ccc(CC(=O)N(Cc2ccccn2)c2nc3ccc(Cl)cc3s2)cc1	n	x
CC(=O)Cc1nsc(NC(=O)c2cc(-c3ccc([N+](=O)[O-])cc3)oc2C)n1	+	n
CC(C)(C)N1CC(c2nc3ccccc3n2CCOc2ccc(Cl)cc2)CC1=O (stereo not drawn)	n	x
O=C(CN1CCN(c2ccc(Cl)cc2)C1=O)Nc1ccc2c(c1)OCCO2	n	n
COc1ccc(S(=O)(=O)N2CCCc3cc(NS(=O)(=O)c4ccccc4)ccc32)cc1	n	x
CCOc1ccc(S(=O)(=O)NCC(c2cccs2)N2CCOCC2)cc1 (stereo not drawn)	n	x
O=C(NCCC1=CCCCC1)C(=O)NCC1CCN(C(=O)Nc2ccc(F)cc2)CC1	n	n
COc1nn(C)cc1C(=O)NCC(=O)Nc1ccc(C#N)cc1	n	n
CCOc1ccc(NC(=O)CCc2csc(NS(=O)(=O)c3ccc(F)cc3)n2)cc1	n	n
COc1ccc(C2(CNC(=O)C(=O)Nc3ccon3)CCCC2)cc1	x	n
CC(C)(C)C(=O)Nc1sc2c(c1C#N)CCN(Cc1ccccc1)C2	+	n
Cc1nn(C2CCS(=O)(=O)C2)c2nc(-c3cccs3)cc(C(=O)Nc3ccc(F)cc3)c12 (stereo not drawn)	n	n
COc1ccc(S(=O)(=O)NCC(C)(O)C2CC2)cc1Cl (stereo not drawn)	n	n
COc1cccc(NC(=O)CN2N=NC3C(=O)N(c4ccc(Br)cc4)C(=O)C32)c1 (stereo not drawn)	n	n
SMILES	AMPAR-TARP mod	GIRK2 act
CC1Cc2cc(-c3cc(CC(=O)NCC4CCCO4)no3)ccc2O1 (stereo not drawn)	n	n
O=C(Nc1cc2c3c(c1)CC(=O)N3CCC2)c1cnccn1	+	n
CC(=O)N(Cc1ccco1)c1nc2c(F)cccc2s1	n	x
COc1ccc(-c2ccc(C)c(NS(=O)(=O)c3ccc(NC(=O)C(C)C)cc3)c2)nn1	+	n
O=S(=O)(Nc1ccc(N2CCCS2(=O)=O)cc1)c1ccccc1	n	x
COc1cccc(N2CC(c3nc4ccccc4n3Cc3ccccc3Cl)CC2=O)c1 (stereo not drawn)	+	x
NC(=O)C1CCN(C(=O)c2csc(Nc3ccc(OC(F)F)cc3)n2)CC1	n	n
O=C1CC(c2nc3ccccc3n2Cc2ccc(F)cc2)CN1Cc1ccc(F)cc1 (stereo not drawn)	n	x
O=C(CCc1csc(NC(=O)c2ccc[nH]c2=O)n1)NCc1ccc2c(c1)OCO2	n	n
O=C(CC(Sc1n[nH]c(-c2ccccc2)n1)c1ccccc1)NCCc1ccccc1 (stereo not drawn)	n	x
CN1C(=O)Cc2cc(NC(=O)c3ccno3)ccc21	+	n
NC(=O)c1c(NC(=O)c2cc3ccccc3o2)sc2c1CCC2	n	x
COc1ccc2sc(N(CCN3CCOCC3)C(=O)c3ccc([N+](=O)[O-])o3)nc2c1	n	x
COC(=O)c1ccc(NC(=O)CN2N=NC3C(=O)N(c4ccc(C)c(C)c4)C(=O)C32)cc1 (stereo not drawn)	n	x
Cc1ccc(-c2ccc(=O)n(CCCNS(=O)(=O)c3c(C)cc(C)cc3C)n2)cc1	+	n
CC(C)S(=O)(=O)c1ccc(C(=O)Nc2nc3ccc(Br)cc3s2)cc1	+	x
COc1ccc(S(=O)(=O)CCCC(=O)Nc2nc3c(Cl)cccc3s2)cc1	n	n
O=C(Cn1c(CO)cnc1SCc1c(F)cccc1Cl)NC1CCCC1	+	n
CCN(CC)c1ccc(C2C(C(=O)Nc3cccc(C(F)(F)F)c3)=C(C)NC3=C2C(=O)CCC3)cc1 (stereo not drawn)	n	x
Cc1ccc(S(=O)(=O)N2CCCc3ccc(NS(=O)(=O)c4ccc(F)cc4)cc32)cc1	+	n
COc1cccc(C(=O)NCC(c2cn(C)c3ccccc23)N(C)C)c1OC (stereo not drawn)	x	n
COc1ccccc1CNC(=O)C1CCN(c2ccc(-c3ccc(F)cc3)nn2)CC1	n	n
COc1ccc(S(=O)(=O)CC(=O)N2CCN(c3nc4c(F)cccc4s3)CC2)cc1	n	x
Cc1ccc(C)c(N2C(=O)N(Cc3ccccc3F)C3CS(=O)(=O)CC32)c1 (stereo not drawn)	+	n
COc1cc([N+](=O)[O-])ccc1NC(=O)c1ccc(=O)n(Cc2cccc(Cl)c2)c1	+	n
SMILES	AMPAR-TARP mod	GIRK2 act
COc1ccc(S(=O)(=O)NCc2nnnn2-c2ccc(Cl)cc2)cc1	n	x
COC(=O)c1cc(-c2cccs2)nc2c1c(-c1ccco1)nn2C1CCS(=O)(=O)C1 (stereo not drawn)	x	n
Cc1cc(C)c(C)c(OCC(O)CN2C(C)(C)CC(O)CC2(C)C)c1 (stereo not drawn)	+	n
COc1ccc(C2(CNC(=O)NC3CC3)CCCC2)cc1	n	n
O=C(Nc1ccc2c(c1)OCO2)C1(c2ccc(F)cc2)CC1	x	n
COc1ccc(CCNC(=O)COc2ccc(C(C)C)c(C)c2)cc1OC	+	n
O=C(Nc1cccc([N+](=O)[O-])c1)c1ccc(=O)n(Cc2ccccc2F)c1	+	n
C=CCN1CC(c2nc3ccccc3n2Cc2c(F)cccc2Cl)CC1=O (stereo not drawn)	n	x
CCCCCCNc1nc2c(c(=O)[nH]c(=O)n2C)n1CC(O)COc1cccc(CC)c1 (stereo not drawn)	n	x
COc1ccccc1NC(=O)CSc1nc(-c2ccccc2)[nH]c1S(=O)(=O)c1ccccc1	+	n
COc1cc(-c2c(NC(=O)c3ccco3)sc3ccccc3c2=O)cc(OC)c1OC	+	n
CN(c1ccccc1)S(=O)(=O)c1ccc(C(=O)Nc2ccc(S(N)(=O)=O)cc2)cc1	n	x
Cc1ccc(S(=O)(=O)Nc2cccc(C(=O)NCCC(C)C)c2)cc1	n	x
O=C(Nc1cccc(C(F)(F)F)c1)c1ccc(S(=O)(=O)N2CCCC2)o1	n	n
COc1ccc(-c2nc(SC(CC(=O)NCCc3ccccc3)c3ccc(OC)cc3)n[nH]2)cc1 (stereo not drawn)	+	x
CC1CCN(C(=O)Cc2csc(Nc3ccccc3)n2)CC1	n	n
O=C(NCCc1ccc(Cl)cc1)C(=O)Nc1nccs1	n	x
CCCCN1CC(c2nc3ccccc3n2Cc2c(F)cccc2Cl)CC1=O (stereo not drawn)	+	x
Cc1cccc(Cn2c(C3CC(=O)N(C(C)(C)C)C3)nc3ccccc32)c1 (stereo not drawn)	+	x
COc1ccc(NC(=O)c2ccccc2)cc1N1CCCCC1=O	n	n
Cc1cc2nc(NC(=O)c3ccc(S(=O)(=O)C(C)C)cc3)sc2cc1C	n	n
COc1ccc(S(=O)(=O)N2CCN(c3ccc4nnc(-c5ccco5)n4n3)CC2)cc1	+	n
O=C(c1nc2ccccc2s1)N1CCC(c2ccsc2)CC1	n	n
Cc1ccc(S(=O)(=O)N2CCCc3ccc(NS(=O)(=O)c4ccccc4)cc32)cc1	+	n
